Data taken from PubChem BioAssay AID591 (National Center for Advancing Translational Sciences (NCATS), 2007).
The whole screen tested about 59,000 compounds, of which about 60 (0.1%) were called active. How the calls were made is not given here. Shown is part of a subset that was picked to be rich in actives.

Assay: qHTS Assay for Spectroscopic Profiling in A488 Spectral Region
Conditions: compound autofluorescence; max dye equivalency: Compound Type: qHTS ECL - SigmaAldrich, stronger effect = higher value unless noted; outcome: dye equivalency, Compound Type: qHTS ECL - MLSMR unless noted
Description: NIH Molecular Libraries Screening Centers Network [MLSCN]
NIH Chemical Genomics Center [NCGC]
Occasionally, the artifactual effect may originate from the compounds own spectral or other biophysical properties which generally tend to track its assay concentration. Pre-screening/profiling the library with respect to the compounds spectral properties should help one exclude false positives early on. While the most informative fluorescent profiling data set is obtained by performing a full excitation and emission scan of each well by using a monochromator-based plate reader, such an approach is practical only on a very limited scale as scanning each well requires long time. An alternative approach, applied here, is to perform plate reader scans using selected excitation and emission wavelength pairs to generate a multidimensional relational database that correlates compound concentration and the respective relative fluorescence intensity at a given wavelength set. A standard curve of Alexa 488 (A488) present on each plate as six-point concentration series, was used to compute a normalized fluorescence response, termed dye-equivalent concentration, for each compound at each concentration.
NCGC Assay Protocol Summary:
100 mM Tris buffer, pH 8.0
The wells in columns 1 through 4 of a Kalypsys polypropylene 1536-well compound plate were filled with standard solutions of fluorophore corresponding to the spectral region of interest. Solutions of A488 were placed in the following wells: Y1, Z1: 3 mM, Y2, Z2: 300 uM, Y3, Z3: 30 uM, Y4, Z4: zero (DMSO), AA1, AB1: 3 uM, AA2, AB2: 900 nM, AA3, AB3: 300 nM, AA4, AB4: zero (DMSO).
Six uL of buffer were dispensed to 1536-well Greiner black plates. Compounds and dye standards (23 nL) were transferred via Kalypsys PinTool. The plates were incubated for 15 min at room temperature, and then read on ViewLux (Perkin-Elmer) High-throughput CCD imager using 480 nm and 540 nm excitation and emission filter set.
Keywords: NIH Roadmap, MLSCN, MLI, MLSMR, qHTS, NCGC, A488, A-488, Fluorescent Profiling.
With O=C(O)[C@@H]1[C@@H](C(=O)O)[C@]23C[C@@]2(C(=O)O)[C@]2(C(=O)O)CCC3=C3CCCC312 the outcome was “inactive [dye equivalency, Compound Type: qHTS ECL - NCI]”. In the case of COC(=O)Cc1c(C)c2ccc(OCC(=O)NCc3ccc4c(c3)OCO4)cc2oc1=O, the outcome is reported as “inactive [dye equivalency, Compound Type: qHTS ECL - DPISMR]”. For CCC(=O)Nc1cccc(NC(=O)CSc2nnc(-c3ccc(NS(C)(=O)=O)cc3)n2C)c1, the outcome was “inactive”. With CN1CCN(S(=O)(=O)c2ccc3[nH]cc(C(=O)O)c(=O)c3c2)CC1 the outcome was “inactive [dye equivalency, Compound Type: qHTS ECL - DPISMR]”. For CC1CN(C2CCN(C(=O)COc3ccccc3)CC2)CC(C)O1 (stereo not given), the outcome was “inactive”. With COc1ccc(OC)c2c(N)c(C#N)c(C(F)(F)C(F)(F)F)nc12 the outcome was “inactive”. With COc1cc(C2C(C#N)=C(N)Oc3n[nH]c(-c4ccccn4)c32)cc(OC)c1OC (stereo not given) the outcome was “inactive”. For CCCc1nc2ccccc2c(C(=O)OCc2nnc(-c3cc(OC)c(OC)c(OC)c3)o2)c1CC, the outcome was “inactive”. For CC(C)C1N=C2c3ccccc3N=C(SCC(=O)c3ccc(O)c(O)c3)N2C1=O (stereo not given), the outcome was “inactive [dye equivalency, Compound Type: qHTS ECL - DPISMR]”. With COc1ccc(OC)c(CN2C(=O)CCC2(C)C(=O)NC2CCCCCC2)c1 (stereo not given) the outcome was “inactive”. With Cc1cc(C(F)(F)F)n2ncc(-c3ccccc3)c2n1 the outcome was “inactive [dye equivalency, Compound Type: qHTS ECL - DPISMR]”. With CCOc1ccc(-n2c(SC(C)C(=O)OC)nc3c(c2=O)SCC3)cc1 (stereo not given) the outcome was “inactive”. In the case of CCOc1ccc(OCC)c(NC(=O)CN(C)S(=O)(=O)c2cccc3nsnc23)c1, the outcome is reported as “inactive”. For CCC(C)(C)NC(=O)C(c1cccn1C)N(Cc1ccc(C)cc1)C(=O)Cn1nnc2ccccc21 (stereo not given), the outcome was “inactive”. In the case of O=C(O)c1c(Br)c(Br)c(Br)c(Br)c1C1c2ccc(O)cc2Oc2cc(O)ccc21, the max dye equivalency is reported as 15 nM [Compound Type: qHTS ECL - NCI, stronger effect = higher value] (active). For Oc1c(Br)cc(CN(Cc2cc(Br)c(O)c(Br)c2)C2CCCCC2)cc1Br, the outcome was “inactive [dye equivalency, Compound Type: qHTS ECL - NCI]”. With N#Cc1cccc(-c2nc3cnc(N4CCNCC4)nc3n(C3CC3)c2=O)c1 the outcome was “inactive [dye equivalency, Compound Type: qHTS ECL - Pharmacopeia]”. In the case of CCNC(=O)CN(c1ccc(C)cc1)S(=O)(=O)c1ccc(SC)cc1, the outcome is reported as “inactive”. For CN(C)C(=O)/N=N\C(=O)N(C)C, the outcome was “inactive [dye equivalency, Compound Type: qHTS ECL - SigmaAldrich]”. With Nc1nc(N)c2[nH]c(CNc3ccc(C(=O)O)cc3)nc2n1 the outcome was “inactive [dye equivalency, Compound Type: qHTS ECL - NCI]”. With Cn1c(=O)c(CCc2ccccc2)nc2cnc(Nc3ccccc3)nc21 the outcome was “inactive [dye equivalency, Compound Type: qHTS ECL - Pharmacopeia]”. With Cc1nn(-c2ccccc2)c2c1C(=O)NC(=O)C(C)(C)C2 the outcome was “inactive”. For CN(C)C(=O)c1ccc(-c2cncnc2NC2CCNCC2)cc1, the outcome was “inactive [dye equivalency, Compound Type: qHTS ECL - Pharmacopeia]”. With N#Cc1ccc(CN2CCCC3(CCN(C(=O)c4ccco4)CC3)C2)cc1 the outcome was “inactive [dye equivalency, Compound Type: qHTS ECL - Pharmacopeia]”. For CCOC(=O)N1CCN(C(=O)c2ccc3nc4cc(Cl)ccc4c(=O)n3c2)CC1, the outcome was “inactive”. For COCCNc1cc(-c2c(C)noc2C)ncn1, the outcome was “inactive [dye equivalency, Compound Type: qHTS ECL - Pharmacopeia]”. For CCOC(=O)c1cc2n(c1N)-c1ccccc1C2=O, the max dye equivalency was 39 nM [Compound Type: qHTS ECL - DPISMR, stronger effect = higher value] (active). For CCCCCN(C(=O)NC(=O)Nc1ccccc1OC)S(C)(=O)=O, the outcome was “inactive”. For CN(Cc1ccco1)c1cc(-c2ccccc2C(F)(F)F)ncn1, the outcome was “inactive [dye equivalency, Compound Type: qHTS ECL - Pharmacopeia]”. For O=C(N1CCOCC1)N1CCOCC1, the outcome was “inactive”. For O=C(c1ccco1)N1CCN(CC(=O)N(C2CCCCC2)C2CCS(=O)(=O)C2)CC1 (stereo not given), the outcome was “inactive”. In the case of Cc1ccc(-c2nnc(SC(C)C#N)n2N)cc1 (stereo not given), the outcome is reported as “inactive”. For COc1ccc(OCc2cccc(C(=O)N3CCCC3)c2)cc1, the outcome was “inactive”. For Cc1ccc(NC2=NC(c3ccccc3)n3c(nc(C)cc3=O)N2)cc1 (stereo not given), the outcome was “inactive [dye equivalency, Compound Type: qHTS ECL - DPISMR]”. In the case of O=C(O)C1CCCN1S(=O)(=O)c1ccc2c(c1)CCC2 (stereo not given), the outcome is reported as “inactive”. With O=C(CN1CCN(c2ncc(C(F)(F)F)cc2Cl)CC1)Nc1ccc2c(c1)OCO2 the outcome was “inactive”. With COc1ccc2oc(C)c(NC(C)=O)c2c1 the outcome was “inactive”. With Cn1c(CC(=O)Nc2ccccc2)nnc1SCC(=O)c1ccccc1 the outcome was “inactive [dye equivalency, Compound Type: qHTS ECL - DPISMR]”. For c1ccc(-n2ncc3c2ncn2c(C4CCCCC4)nnc32)cc1, the outcome was “inactive [dye equivalency, Compound Type: qHTS ECL - DPISMR]”. For COC(=O)Cc1nc2ccccc2[nH]1, the outcome was “inactive [dye equivalency, Compound Type: qHTS ECL - DPISMR]”. For Cc1nnc(C)n1/N=C/c1ccc(C(C)C)cc1, the outcome was “inactive”. For CCOC(=O)Nc1ccccc1N1C(=O)c2ccccc2C1=O, the outcome was “inactive”. In the case of O=c1c(CCc2ccccc2)nc2cnc(N3CCNCC3)nc2n1Cc1cccs1, the outcome is reported as “inactive [dye equivalency, Compound Type: qHTS ECL - Pharmacopeia]”. In the case of c1csc(CN2CCN(Cc3cccs3)C2c2cccs2)c1, the outcome is reported as “inactive”. In the case of COc1ccc(-c2nc3cnc(OC)nc3n(Cc3ccc(F)cc3)c2=O)cc1, the outcome is reported as “inactive [dye equivalency, Compound Type: qHTS ECL - Pharmacopeia]”.
